Screening data deposited in PubChem BioAssay by National Center for Advancing Translational Sciences (NCATS).
AMA1-RON2 inh – disrupts binding of P. falciparum AMA1 to RON2; AlphaScreen AMA1-biotinylated RON2 peptide binding; Potency, µM (highest dose often 58.2 µM), most hits filed as inhibitors; 0.2% of 360,000 active; also: nearly all actives have a fitted effect of over 45% in size
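AMA1 (3D7) with his tag at 25 nM final met compounds first, then biotinylated RON2 peptide at 25 nM; detection used donor plus acceptor beads, 10 µg/mL apiece, read by AlphaScreen after 30 min at room temperature.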
Pf growth 96h – P. falciparum growth inhibition at 96 hour, primary screen for plastid delayed-death inhibitors | 6.9% of 320,000 active | P. falciparum luciferase reporter growth, 96 h | Potency, µM (titrated, usually from 28.7 µM), actives largely listed as inhibitors | AID 504834
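Plates of compound plus infected erythrocytes (2% hematocrit, 0.05% parasitemia final) incubate 96 hours, 37 C, 5% CO2. Detection reagent added; reduced luminescence from the parasites' luciferase reporter flags inhibition.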
Cycloheximide cs – affects cycloheximide protein synthesis inhibition readout, counter-screen | AID 2314 | max response, % | 12% of 300,000 active | cell reporter, cycloheximide protein synthesis inhibition counterscreen; in the data active = max response mostly above about 13%, no sharp cut-off; inactive = mostly below about 14%; also: read at 38.3 µM for the half of the compounds with a filed dose
Shiga toxin inh – Shiga toxin inhibition. Vero cells, Shiga toxin protein synthesis inhibition reporter. inhibition, % at 38.7 µM. 9.2% of 290,000 active; in the data active = inhibition mostly above about 28%, no sharp cut-off; inactive = mostly below about 43%
Pf growth 48h – P. falciparum growth inhibition at 48 hours (one generation); P. falciparum luciferase growth in erythrocytes, 48 h; Potency, µM (titrated, usually from 28.7 µM), most hits filed as inhibitors; 5.9% of 310,000 active; AID 504832
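Here the parasites carry a stable luciferase gene and grow inside erythrocytes in Albumax-based RPMI medium with compound for one erythrocytic cycle. Activity is scored as loss of luminescent signal.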
SARS PLpro yeast – inhibitors of SARS-CoV papain-like protease in yeast; Potency, µM (top dose mostly 32.9 µM), most hits filed as activators; 0.19% of 330,000 active; S. cerevisiae expressing SARS-CoV PLpro, growth rescue; calls by dose curve; also: nearly all actives have a fitted effect of over 55% in size
Large screens that a line does not name were inactive. In the library only some 19% were active in any assay of this set; here they are far more common. Unless noted, calls follow the shape of the dose curve; as a rule, active = well fitted curve in the direction sought with a large enough effect; inconclusive = small, poorly fitted or top-dose-only effect, or another doubt; inactive = no such curve, though single readings can be large; an effect the other way counts as inactive or inconclusive.

COC(=O)c1ccc(C2C(C(=O)c3cc4ccccc4o3)=C(O)C(=O)N2c2cc(C)on2)cc1 (stereo not drawn)	Pf growth 96h 7.4µM, Pf growth 48h 9.3µM
Cn1nc(SCc2ccccc2)c(=O)n(C(c2ccccc2)c2ccccc2)c1=O	none (no result: Pf growth 96h, Cycloheximide cs, Shiga toxin inh, Pf growth 48h, SARS PLpro yeast)
CCC1CCCCN1C(=O)CCCc1ccccc1 (stereo not drawn)	Cycloheximide cs 34.9, Shiga toxin inh 70.4
Cc1nnc(NC(=O)c2ccc(S(=O)(=O)N3CCc4ccccc4C3)cc2)o1	none
O=C(O/N=C1/CCSc2ccccc21)c1ccccc1	Pf growth 96h inconclusive, Cycloheximide cs 38.7, Shiga toxin inh 39.9
O=C(COC(=O)C1COc2ccccc2O1)NC(=O)Nc1ccc2c(c1)OCCO2 (stereo not drawn)	Cycloheximide cs 15
O=C(/C=C(\O)c1ccccc1)C(=O)NNC(=O)c1ccccc1	Cycloheximide cs 39, Shiga toxin inh 52
Cc1c(Cl)cccc1N1C(=O)CC(NNC(=O)c2cccs2)C1=O (stereo not drawn)	Cycloheximide cs 20
COc1ccc(C(=O)NC(=S)N2CCN(c3ccccc3O)CC2)cc1	SARS PLpro yeast inconclusive (no result: Pf growth 96h, Cycloheximide cs, Shiga toxin inh, Pf growth 48h)
O=C(CSc1nc2ccccc2n1CCc1ccccc1)N1CCOCC1	Pf growth 96h inconclusive
O=C(COC(=O)c1cccs1)NC1CCCCC1	Cycloheximide cs 42.6, Shiga toxin inh 94.3 (no result: Pf growth 96h)
COCC(C)NC(=O)CSc1nc2ccccc2n1CCc1ccccc1 (stereo not drawn)	Pf growth 96h 10µM
Cc1cc(N2CCCC2)nc(N2C3CCC2CC(O)(c2ccc(F)cc2)C3)n1 (stereo not drawn)	Pf growth 48h inconclusive (no result: AMA1-RON2 inh)
C/C(=N\NC(=O)C1COc2ccccc2O1)c1cc2ccccc2o1 (stereo not drawn)	Pf growth 96h inconclusive
COc1cccc(/C=N/Nc2cc(-n3nc(C)cc3-c3ccccc3)ncn2)c1O	Pf growth 48h 5.9µM, SARS PLpro yeast inconclusive
CCOc1ccccc1OCCOc1ccccc1OC(C)C	none (no result: Pf growth 48h)
NC(=O)CSc1nc(-c2ccccc2Cl)ns1	Cycloheximide cs 44.8, Shiga toxin inh 18.6
COc1cccc(CN(Cc2ccccc2F)S(=O)(=O)c2ccc(S(=O)(=O)NCc3ccccc3)cc2)c1	Pf growth 96h inconclusive, Pf growth 48h inconclusive
Nc1c2c(nc3sc4c(c13)CCCC4)CCCCC2	Pf growth 96h 0.828µM, Cycloheximide cs 70.8, Shiga toxin inh 129.7
Oc1ccccc1CN1CCCC(N2CCc3ccccc3C2)C1 (stereo not drawn)	Pf growth 96h 5.2µM, Pf growth 48h 9.3µM (no result: Shiga toxin inh)
O=C1/C(=C/c2cccs2)SC(=S)N1CC(=O)N1CCCCC1CCO (stereo not drawn)	Cycloheximide cs 15
Cc1ccc(/C=N/NC(=O)c2c[nH]c3ccccc23)s1	Cycloheximide cs 30.4, Shiga toxin inh 77.0
COc1ccc2c(C)c(Cl)c(=O)oc2c1	none
N=C(N)SCc1cn2ccccc2n1	none
O=C(c1ccc2[nH]c(=O)c(=O)[nH]c2c1)N1CCc2ccccc2C1	none
CC(C)CNC(=S)N1CCN(c2nc(-c3ccc(Cl)cc3)cs2)CC1	Pf growth 96h 10µM
CCc1noc(C)c1C(=O)Nc1ncc(C)s1	Cycloheximide cs 19, Shiga toxin inh 41
CN(C)c1ccc(-c2c(-c3ccc4c(c3)OCO4)noc2-c2ccsc2)cn1	Cycloheximide cs 28, Shiga toxin inh 40, Pf growth 48h inconclusive
CCCOC1CCCN(Cc2nc(-c3cnccn3)no2)C1 (stereo not drawn)	Pf growth 96h 10.4µM
COc1cccc(-c2cc(C(=O)NCC3CCCO3)on2)c1 (stereo not drawn)	Pf growth 96h inconclusive, Cycloheximide cs 35.5, Shiga toxin inh 48.0
COc1ccc(N2CCN(CC(O)COC(c3ccc(F)cc3)c3ccc(F)cc3)CC2)cc1 (stereo not drawn)	AMA1-RON2 inh 28µM, Pf growth 96h 15µM, Pf growth 48h 9.3µM
COC(=O)/C=C1\S/C(=N\N=C\CC(=O)OC)NC1=O	none
Cc1nc(NC(=O)C23CC4CC(CC(C4)C2)C3)sc1Cc1ccc2c(c1)OCO2	AMA1-RON2 inh inconclusive, Pf growth 96h 1.7µM, Cycloheximide cs 25, Shiga toxin inh 67, Pf growth 48h inconclusive
COC(=O)CCCC1=CC2=CC(=O)C(C)(OC(=O)c3cccs3)C(=O)C2=CN1c1ccc(OC)cc1 (stereo not drawn)	Pf growth 96h 13µM, Pf growth 48h 6.6µM
CC1CCc2nc3sc4c(c3c(N)c2C1)CCCC4 (stereo not drawn)	Cycloheximide cs 33, Shiga toxin inh 56
COc1cccc(-c2cc(C(=O)Nc3ccc4c(c3)OCCO4)c3ccccc3n2)c1	Pf growth 96h 6.6µM, Cycloheximide cs 22, Pf growth 48h 9.3µM (no result: AMA1-RON2 inh)
CC(=O)Oc1ccc(C(=O)[C@H]2[C@H]3C(=O)N(c4ccc(C)cc4)C(=O)[C@H]3[C@@H]3C=CC=NN32)cc1	Cycloheximide cs 23.5, Shiga toxin inh 46.3
Cc1ccc(S(=O)(=O)n2cnc3cc([N+](=O)[O-])ccc32)c(C)c1C	none
O=C(c1ccc(F)cc1)C1CCN(CCn2c(=O)[nH]c3ccccc3c2=O)CC1	Pf growth 96h 10.7µM, Pf growth 48h 6.57µM
O=C(O)c1cccnc1C(=O)O	none (no result: Cycloheximide cs, Shiga toxin inh)
Cc1onc(-c2c(F)cccc2Cl)c1C(=O)Nc1ccccc1N1CCOCC1	Pf growth 96h 2.62µM, Pf growth 48h 1.85µM
Cc1ccc(Nc2nc(-c3cccnc3)cs2)cc1Cl	Cycloheximide cs 44
N/C(=N\c1nc2ccccc2o1)NC(=O)c1ccc(Cl)cc1	none
NC(=O)c1sc2cc(C(F)(F)F)cnc2c1-c1ccccc1	AMA1-RON2 inh inconclusive, Pf growth 96h 8.3µM, Pf growth 48h inconclusive
Oc1cc(OCc2ccccc2)ccc1-c1[nH]ncc1-c1ccccc1	Pf growth 96h inconclusive, Pf growth 48h inconclusive
Cc1cc(C)c2cc(C#N)c(NCCNC(=O)c3cccnc3)nc2c1	none (no result: Pf growth 96h, Cycloheximide cs, Shiga toxin inh, Pf growth 48h, SARS PLpro yeast)
COc1ccc2nc(NC(=O)c3ccccc3F)sc2c1	Pf growth 96h inconclusive, Cycloheximide cs 27, Shiga toxin inh 56
CC(C)NC(=O)C(c1ccc(F)cc1)N(C(=O)CCC(=O)Nc1ccccn1)c1cccc(F)c1 (stereo not drawn)	none
O=C1C2C3C=CC(C3)C2C(=O)N1CNc1ccccc1 (stereo not drawn)	none (no result: Pf growth 96h)
Cc1ccc(CCNS(=O)(=O)c2cc(Br)cnc2N)cc1	Pf growth 96h inconclusive
Cc1ccc(-c2ccc(=O)n(Cc3c(F)cccc3Cl)n2)cc1	Cycloheximide cs 20, Pf growth 48h 13µM
COc1ccccc1Oc1ccc(S(=O)(=O)N2CCCC2)cc1	none
COc1cc2oc(=O)ccc2c(OC)c1CC(O)C(C)(C)O (stereo not drawn)	none
NC(=S)N/N=C/c1ccccc1[N+](=O)[O-]	Pf growth 96h inconclusive
